Each structure is given as a SMILES string. Calls of active or inactive are those of the source. Unless noted, no rule for the calls is given here.

Our source for the z-score and composite z-score values is PubChem BioAssay.

Assay [1] is described as follows: HepG2 liver cancer cell viability effects, profiling panel, resazurin fluorescence, 24 h, PK04 Diversity Set (AID 1172). To be noted: higher = more signal. In general terms: The colour change of resazurin is a common sign of viable cells or microbes.
A short description of assay [2]: basal S. cerevisiae growth modulation, no modifier, primary screen, OD600, strain BY4716, 24 h, basal condition (AID 1173). To be noted: OD600, 24 h, higher = more signal, called active from +8 up or from −8 down.
Assay [3] is described as follows: MM1S myeloma cell viability, profiling panel, resazurin fluorescence, basal, 24 h, PK04 Diversity Set (AID 1174).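 Also: MM1S multiple myeloma cell line.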 To be noted: higher = more signal, called active from +8 up or from −8 down.
Assay [4] deals with Dihydroorotate dehydrogenase (quinone), mitochondrial (Plasmodium falciparum (isolate 3D7)) (UniProt Q08210). The assay can be described thus: PfDHODH enzyme inhibitors, primary screen, biochemical, C-terminal His tag, absorbance 600 nm (AID 1175).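 Also: recombinant parasite enzyme with a five histidine tag at its C terminus.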 The note with it: DCIP absorbance 600 nm, higher = more signal, called active from +8 up or from −8 down.
Assay [5] can be described thus: P. aeruginosa biofilm formation inhibitors, primary screen, strain PAO1, LB-PBS medium, absorbance 600 nm (AID 1176). The note with it: P. aeruginosa PAO1 growth/biofilm, A600, 12 h; higher = more signal.
The nature of assay [6]: S. cerevisiae RM11-1a growth modifiers, primary screen, strain RM11-1a, OD600, basal, 24 h (AID 1177).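 Also: cultures grown under basal conditions with no added stressor.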 The note with it: OD600, 24 h, higher = more signal, called active from +8 up or from −8 down.
Assay [7] in a line: E. coli acrAB mutant growth effects, primary screen, E. coli filamentation inducers, strain DRC39, OD650, 24 h (AID 1178).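 Also: growth measured as culture turbidity by optical density at 650 nm.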 The note with it: higher = more signal, called active from +8 up or from −8 down.
The nature of assay [8]: E. coli acrAB mutant growth effects, primary screen, E. coli filamentation inducers, strain DRC39, OD650, 48 h (AID 1179).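 Also: screen aims at cell division blockers that make cells filament.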 To be noted: E. coli DRC39 delta-acrAB growth, higher = more signal, called active from +8 up or from −8 down.
Assay [9] can be described thus: RPMI8226 myeloma cell viability, profiling panel, resazurin fluorescence, basal, 24 h, PK04 Diversity Set (AID 1180).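 Also: RPMI8826 multiple myeloma cell line at 5000 cells per well.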 To be noted: higher = more signal.
Assay [10] concerns the target E3 ubiquitin-protein ligase XIAP (Homo sapiens) (UniProt P98170). The assay can be described thus: XIAP binders, primary screen, biophysical, small-molecule microarray, fluorescence 635 nm (AID 1181).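 Also: score merges 667 nm emission and signal to noise over triplicate slides.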 To be noted: small-molecule microarray binding, higher = more signal.
The subject of assay [11] is XIP peptide (Xip251-270) binding. The assay can be described thus: small-molecule binders of XIP peptide, primary screen, biochemical, small-molecule microarray, fluorescence 635/667 nm, 0.1 µg/mL protein (AID 1182). To be noted: fluorescent protein binding, 635 nm, higher = more signal, called active from +8 up or from −8 down.
The next assay has as its system XIP peptide (Xip251-270). The assay can be described thus: small-molecule binders of XIP peptide, primary screen, biochemical, small-molecule microarray, fluorescence 635/667 nm, 0.5 µg/mL protein (AID 1183). The note with it: small-molecule microarray binding, fluorescence 635 nm; higher = more signal.
Assay [12] in a line: Plasmodium falciparum growth inhibition, primary screen, strain 3D7, DAPI fluorescence, 100 nL (AID 1184).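 Also: parasites grown inside human red blood cells in medium with human serum.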 The note with it: P. falciparum 3D7 growth, 3 d, higher = more signal.
The target in assay [13] is Homeobox protein Hox-A13 (Mus musculus) (UniProt Q62424). The assay can be described thus: inhibitors of HoxA13-DNA binding, primary screen, biochemical, fluorescence polarization, labeled oligonucleotide (AID 1185). The note with it: 15 min, higher = more signal, called active from +8 up or from −8 down. A general note: Polarisation of emitted light reports the rotation of a fluorescent probe.

Assay [14] in a line: inhibitors of hydroxyurea-induced Chk1 phosphorylation, primary screen, imaging, HeLa, phospho-Chk1 antibody, percent positive cells (AID 1186). To be noted: hydroxyurea-induced phospho-Chk1 immunofluorescence imaging, higher = more signal.
The nature of assay [15]: inhibitors of hydroxyurea-induced Chk1 phosphorylation, primary screen, imaging, HeLa, phospho-Chk1 nuclear intensity (AID 1187). The note with it: hydroxyurea-induced phospho-Chk1 immunofluorescence imaging, higher = more signal.

Sequence of Dihydroorotate dehydrogenase (quinone), mitochondrial (Plasmodium falciparum (isolate 3D7)) (Q08210 whole entry, looked up): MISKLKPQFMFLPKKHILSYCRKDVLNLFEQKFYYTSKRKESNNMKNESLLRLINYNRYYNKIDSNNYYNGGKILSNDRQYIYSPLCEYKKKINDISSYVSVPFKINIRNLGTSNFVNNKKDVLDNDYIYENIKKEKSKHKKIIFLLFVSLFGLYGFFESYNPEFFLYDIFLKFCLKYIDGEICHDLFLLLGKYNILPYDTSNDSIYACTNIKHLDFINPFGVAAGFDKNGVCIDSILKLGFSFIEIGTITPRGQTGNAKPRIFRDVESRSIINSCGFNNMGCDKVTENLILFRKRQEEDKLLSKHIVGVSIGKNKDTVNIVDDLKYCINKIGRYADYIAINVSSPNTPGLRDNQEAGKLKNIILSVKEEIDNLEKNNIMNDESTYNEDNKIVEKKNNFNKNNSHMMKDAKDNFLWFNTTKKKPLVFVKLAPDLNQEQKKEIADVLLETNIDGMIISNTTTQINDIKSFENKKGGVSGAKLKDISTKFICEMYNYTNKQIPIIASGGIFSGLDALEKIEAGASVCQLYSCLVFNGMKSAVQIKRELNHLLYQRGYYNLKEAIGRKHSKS
Sequence of E3 ubiquitin-protein ligase XIAP (Homo sapiens) (P98170 whole entry, looked up): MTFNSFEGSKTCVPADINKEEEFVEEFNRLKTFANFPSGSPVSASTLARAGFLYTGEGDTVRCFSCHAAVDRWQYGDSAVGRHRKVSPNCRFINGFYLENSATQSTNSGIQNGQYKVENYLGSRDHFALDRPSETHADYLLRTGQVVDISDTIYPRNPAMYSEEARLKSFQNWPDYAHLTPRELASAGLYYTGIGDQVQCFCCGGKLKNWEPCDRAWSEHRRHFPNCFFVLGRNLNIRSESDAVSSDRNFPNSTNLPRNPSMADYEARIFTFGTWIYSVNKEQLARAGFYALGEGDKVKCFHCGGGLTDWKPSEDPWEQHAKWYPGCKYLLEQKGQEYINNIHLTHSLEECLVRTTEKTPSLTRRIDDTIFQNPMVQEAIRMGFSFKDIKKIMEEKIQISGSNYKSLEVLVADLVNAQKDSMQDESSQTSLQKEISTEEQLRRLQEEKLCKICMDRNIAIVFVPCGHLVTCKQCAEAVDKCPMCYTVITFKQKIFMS
Sequence of Homeobox protein Hox-A13 (Mus musculus) (Q62424 whole entry, looked up): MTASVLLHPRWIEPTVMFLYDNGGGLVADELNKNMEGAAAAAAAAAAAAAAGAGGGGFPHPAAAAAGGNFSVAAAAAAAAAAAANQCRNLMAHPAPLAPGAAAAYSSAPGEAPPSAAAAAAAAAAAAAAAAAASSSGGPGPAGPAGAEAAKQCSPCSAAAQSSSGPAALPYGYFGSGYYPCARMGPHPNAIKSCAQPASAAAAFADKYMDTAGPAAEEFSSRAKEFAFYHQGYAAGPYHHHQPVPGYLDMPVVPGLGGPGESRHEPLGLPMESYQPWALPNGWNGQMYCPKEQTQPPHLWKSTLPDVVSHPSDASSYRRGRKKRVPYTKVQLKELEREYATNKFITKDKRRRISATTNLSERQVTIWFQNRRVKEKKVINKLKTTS

On to `CCOC(=O)C1=CCC(c2cc3ccccc3[nH]2)N(S(=O)(=O)c2ccccc2[N+](=O)[O-])C1` (stereo not given), for which the z-score was -0.0211 in [1]; 1.08 (inactive) in [2]; -1.08 (inactive) in assay [3]; 0.546 (inactive) in assay [5]; -0.16 (inactive) in assay [6]; -0.591 (inactive) in [7]. For the same molecule, the z-score in assay [8] is 0.158 (inactive); in [9], -1.62; in assay [12] it was -0.65; in assay [13] it was -1.5 (inactive); in [14] it was -0.285 (inactive); in [15] it was -0.518 (inactive). Besides, the composite z-score was -0.242 (inactive) in assay [4], -0.014 in [10], -0.212 (inactive) in assay [11] and 0.817 in the assay with XIP peptide (Xip251-270).
Take `CC(C)(C)OC(=O)CC[C@]1(C(=O)N2CCOCC2)N=C(c2ccc(OCCCO)cc2)O[C@H]1c1ccccc1CN=[N+]=[N-]`: the z-score is 0.125 in [1]; -0.0255 (inactive) in assay [2]; -0.362 (inactive) in assay [3]; 1.78 (inactive) in assay [5]; -0.459 (inactive) in assay [6]; 0.565 (inactive) in [7]. Further, the z-score is 0.088 (inactive) in assay [8]; 0.0933 in assay [9]; -1.79 in assay [12]; -6.05 (inactive) in assay [13]; -0.0845 (inactive) in assay [14]; -0.314 (inactive) in assay [15]. In addition, the composite z-score in assay [4] is -0.0668 (inactive); in [10], 0.0159; in assay [11] it was 0.518 (inactive); in the assay on XIP peptide (Xip251-270), 0.792.
As to `CC(C)[Si](C#CCCCC#N)(O[C@H](c1ccccc1)c1cn([C@H](C)c2ccccc2)nn1)C(C)C`, the z-score was 0.592 in [1]; -1.06 (inactive) in assay [2]; 0.181 (inactive) in [3]; 0.559 (inactive) in assay [5]; -0.802 (inactive) in assay [6]; -0.708 (inactive) in assay [7]. Also, the z-score is -0.482 (inactive) in [8]; 0.409 in [9]; -0.133 in assay [12]; -0.445 (inactive) in assay [13]; -0.228 (inactive) in assay [14]; -0.174 (inactive) in [15]. In addition, the composite z-score in assay [4] was 0.31 (inactive); in assay [10] it was 0.172; in [11] it was -0.301 (inactive); in the assay with XIP peptide (Xip251-270), 0.415.
Take `CC(C)=CCN(C(=O)C#Cc1ccccc1)[C@H](CO)c1ccccc1`: the z-score in assay [1] was -3.85; in assay [2], -0.192 (inactive); in assay [3], -5.79 (inactive); in assay [5] it was -0.0218 (inactive); in assay [6], 3.26 (inactive); in assay [7] it was 0.163 (inactive). In addition, the z-score in assay [8] is -2.57 (inactive); in assay [9], -5.82; in assay [12], -1.83; in assay [13], -7.52 (inactive); in assay [14], -0.956 (inactive); in assay [15], -0.6 (inactive). For the same molecule, the composite z-score in assay [4] was 0.885 (inactive); in [10] it was 0.165; in assay [11] it was -0.415 (inactive); with XIP peptide (Xip251-270), -0.0445.
Take `CCN(CC)c1ccc(N2CC=CC34O[C@@H]5C=CCOC(=O)[C@@H]5[C@H]3C(=O)N(CCCO)[C@@H]4C2=O)cc1` (stereo not given in full): the z-score in [1] is -0.527; in [2] it was -0.746 (inactive); in [3], 0.242 (inactive); in assay [5], 0.537 (inactive); in assay [6], -0.049 (inactive); in [7], 1.27 (inactive). In addition, the z-score in assay [8] is 0.715 (inactive); in assay [9], 0.4; in [12], -1.55; in [13], -4.02 (inactive); in [14], -0.232 (inactive); in assay [15] it was -0.569 (inactive). Moreover, the composite z-score was -1.47 (inactive) in assay [4], 0.107 in assay [10], 0.309 (inactive) in [11] and 0.306 in the assay on XIP peptide (Xip251-270).
Consider `COCCOC(=O)N1C(=O)[C@@]2(c3ccccc31)[C@H](C(=O)N1CCCCCCC1)[C@H]1C(=O)O[C@H](c3ccccc3)[C@H](c3ccccc3)N1[C@@H]2c1ccc(O)cc1`, for which the z-score in [1] was 0.226; in assay [2], -0.975 (inactive); in [3], -1.51 (inactive); in [5], 1.32 (inactive); in [6], -0.145 (inactive); in assay [7] it was -0.0831 (inactive). Moreover, the z-score is -0.303 (inactive) in assay [8]; -1.03 in assay [9]; -0.621 in assay [12]; 2.5 (inactive) in assay [13]; -0.391 (inactive) in assay [14]; -0.586 (inactive) in assay [15]. For the same molecule, the composite z-score in assay [4] is -0.862 (inactive); in [10] it was 0.782; in assay [11] it was 3.54 (inactive); in the assay with XIP peptide (Xip251-270) it was 0.83.
On to `COCCOC(=O)N1C(=O)[C@@]2(c3cc(C#CCCO)ccc31)[C@H](c1ccc(O)cc1)N1[C@H](c3ccccc3)[C@H](c3ccccc3)OC(=O)[C@H]1[C@@H]2C(=O)N1CCc2cc(OC)c(OC)cc2C1`, for which the z-score in assay [1] is 0.458; in assay [2], 0.537 (inactive); in [3], 0.202 (inactive); in [5], 0.318 (inactive); in assay [6], 1.26 (inactive); in assay [7] it was 0.886 (inactive). The z-score in assay [8] was 0.821 (inactive); in assay [9] it was 1.26; in assay [12], -0.0976; in assay [13] it was -1.97 (inactive); in assay [14] it was -0.0202 (inactive); in assay [15], 0.0613 (inactive). The composite z-score in assay [4] is -1.1 (inactive); in assay [10], -0.0272; in assay [11], 0.0404 (inactive); with XIP peptide (Xip251-270), 0.786.
Take `COCCOC(=O)N1C(=O)[C@@]2(c3cc(C#CC4(O)CCCCCC4)ccc31)[C@H](c1ccccc1OCCO)N1[C@H](c3ccccc3)[C@H](c3ccccc3)OC(=O)[C@H]1[C@@H]2C(=O)N1CCCCCCC1`: the z-score is -0.0209 in assay [1]; 2.15 (inactive) in assay [2]; -0.303 (inactive) in assay [3]; 2.05 (inactive) in assay [5]; 2.76 (inactive) in [6]; -0.225 (inactive) in [7]. In addition, the z-score in [8] was 0.003 (inactive); in assay [9] it was -0.444; in assay [12], -1.93; in assay [13], 3.98 (inactive); in assay [14], -0.531 (inactive); in [15] it was -0.561 (inactive). Further, the composite z-score in assay [4] is 0.0767 (inactive); in assay [10], 0.0483; in assay [11], 1.86 (inactive); with XIP peptide (Xip251-270) it was 0.727.
Consider `COc1ccc([Si](C)(C)[C@@H]2[C@@H](CCO)O[C@]3(C(=O)N(Cc4ccccc4)c4ccc(N5C(=O)c6ccccc6Oc6ccccc65)cc43)[C@H]2C)cc1`, for which the z-score in assay [1] was 1.09; in assay [2], 1.84 (inactive); in [3], -1.3 (inactive); in assay [5], 0.225 (inactive); in assay [6], 3.88 (inactive); in assay [7], 0.727 (inactive). In addition, the z-score in [8] was 0.435 (inactive); in [9], -1.81; in assay [12], -0.119; in [13], -1.08 (inactive); in assay [14] it was -0.83 (inactive); in [15], -0.253 (inactive). The composite z-score in assay [4] is -0.641 (inactive); in assay [10] it was -0.157; in [11], 0.664 (inactive); in the assay with XIP peptide (Xip251-270), 0.299.
With `NCCCC[C@@H]1NC(=O)[C@H]2C[C@@H](C(=O)NCc3ccc(F)cc3)[C@@H](c3cccc(OCCO)c3)N2C1=O`, the z-score is -1.49 in assay [1]; -0.956 (inactive) in assay [2]; 0.646 (inactive) in [3]; 0.379 (inactive) in assay [5]; 1.57 (inactive) in assay [6]; 0.71 (inactive) in assay [7]. Besides, the z-score in assay [8] was 0.896 (inactive); in assay [9] it was 1.04; in assay [12] it was 0.0979; in [13], 5.72 (inactive); in assay [14], -0.281 (inactive); in assay [15], -0.45 (inactive). The composite z-score in assay [4] was 0.22 (inactive); in assay [10] it was -0.271; in assay [11], 0.752 (inactive); in the assay with XIP peptide (Xip251-270) it was 0.837.
